Test [1] can be described thus: P. berghei load reduction in hepatocytes – cell-based, HepG2, luciferase luminescence, HepG2 viability, primary screen (AID 624349; in the data active = parasite load remaining mostly below about 12%, no sharp cut-off; inactive = mostly above about 10%;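 note: 100% = mean of DMSO negative control wells on the same plate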). To be noted: P. berghei liver stage in HepG2, luciferase luminescence, concentration not given here; parasite load remaining: stronger effect = lower value; viability: measured here: HepG2 viability without parasites.
The nature of test [2]: signal quenchers or enhancers, Cy5 substrate/SSB – biochemical, NIH Clinical Collection, E. coli SSB, artefact control for HCV NS3 helicase inhibitor project (AID 743268). To be noted: Cy5-oligo bound E. coli SSB, fluorescence interference.
Test [3] relates to Hepatitis C virus NS3 helicase. As to the kind of experiment: blockers of NS3h binding to DNA – biochemical, fluorescence polarization, NIH Clinical Collection, primary screen (AID 743270). Conditions: NS3 helicase binding to Cy5-dT15 DNA, stronger effect = higher value, concentration not given here. (Fluorescence polarisation rises when a labelled molecule tumbles more slowly, as on binding a larger partner.)

For test [4], the target named is Single-stranded DNA-binding protein (Escherichia coli (strain K12)) (UniProt P0AGE0). As to the kind of experiment: SSB-ssDNA binding inhibitors – biochemical, fluorescence polarization, NIH Clinical Collection, counter-screen for HCV NS3 helicase inhibitor project (AID 743271; in the data active = inhibition above about 28%). To be noted: E. coli SSB-DNA binding, stronger effect = higher value, concentration not given here.

Test [5] can be described thus: compounds distorting NS3 helicase fluorescence signal – biochemical, NIH Clinical Collection, artefact control for HCV NS3 helicase inhibitor project (AID 743272).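 Note: HCV NS3 helicase with a Cy5 labelled single stranded DNA probe.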 To be noted: fluorescence interference counterscreen, HCV NS3 helicase assay; stronger effect = lower value.
The target of test [6] is 6-phosphogluconate dehydrogenase, decarboxylating (Homo sapiens) (UniProt P52209). Briefly: inhibition of human phosphogluconate dehydrogenase – biochemical, recombinant enzyme, NADPH absorbance, primary screen (AID 1159550;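 active = at least 20% inhibition of 6-phosphogluconate dehydrogenase activity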). To be noted: recombinant 6PGD, NADPH absorbance 341 nm; at 10 µM; stronger effect = higher value.
A short description of test [7]: modulation of C. elegans fzo-1 (AID 1259413).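 Note: fzo-1 mutant C. elegans worms in liquid wells.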 Conditions: C. elegans fzo-1 modulator screen, mean read-out; stronger effect = higher value.
Test [8] is described as follows: viability loss with induced miR-34 in A549 – imaging, A549 dox-inducible miR-34, nuclei and caspase counts, primary screen (AID 1347080;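 active = compounds whose cell count with miR-34 switched on is under 0.7 times the count with it off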). To be noted: A549 miR-34 inducible, Hoechst nuclei count, 48 h.
Test [9] addresses NAD(+) hydrolase SARM1 (Homo sapiens) (UniProt Q6SZW1). As to the kind of experiment: blocking NAD cleavage by SARM1 SAM-TIR – cell lysate, NAD-Glo luminescence (AID 1508614;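 active = compound whose remaining NAD level is above about 45 nM, limit read from the data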;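 note: higher remaining NAD means stronger inhibition of SARM1 NADase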). To be noted: SAM-TIR HEK293T lysate NADase, at 1 µM, stronger effect = higher value.
For test [10], the target named is Mitogen-activated protein kinase 7 (Homo sapiens) (UniProt Q13164). Briefly: Gal4-ERK5 driven luciferase induction – cell-based, HTS, primary screen (AID 1508626;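 active = luciferase signal above three times the same-plate solvent-only control wells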;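 note: luciferase driven by Gal4-ERK5 fusion binding five Gal4 sites before minimal TATA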). To be noted: HeLa Gal4-ERK5 transactivation, 18 h, at 5 µM, stronger effect = higher value.
A short description of test [11]: galactose survival enhancers in mitochondrial complex I cybrids – cell-based, galactose medium, ATP luminescence, primary screen (AID 1645843;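 active = z-score of at least 1.8 in each of two replicates, scored against plate mean and spread of sample wells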;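 note: positive z means more ATP and so rescue of galactose-driven cybrid death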). Conditions: complex I mutant cybrid cells, 72 h, stronger effect = higher value.
For a further test, the system named is F380Y. As to the kind of experiment: BK channel mutant inhibitors and activators – cell-based, U2OS BacMam, thallium flux, beta subunits, selectivity assay, profiling panel (AID 1259406;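 active = thallium flux through the channel raised or lowered by more than 3 SD from vehicle-only wells, actives on both sides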;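 note: initial slope of Thallos dye fluorescence rise after thallium is added; log ratio against the mean of 0.3% DMSO vehicle wells on the same plate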). Conditions: U2OS BacMam BK variants, at 30 µM.
Another test relates to F380Y/beta2Delta. The description is as above. Conditions: U2OS BacMam BK variants, at 30 µM.
Test [12] concerns the target Calcium-activated potassium channel subunit alpha-1 (Homo sapiens) + Leucine-rich repeat-containing protein 26 (Homo sapiens) (UniProt Q12791+Q2I0M4). Described as above. To be noted: U2OS BacMam BK variants, F380Y/Slo1WT/gamma1, at 30 µM.
In another test the test system is R275C. The description is as above. Conditions: U2OS BacMam BK variants, at 30 µM.
For a further test, the system named is R275C/beta1. Described as above. To be noted: U2OS BacMam BK variants, at 30 µM.
A further test relates to R275C/beta2Delta. Described as above. To be noted: U2OS BacMam BK variants, at 30 µM.
Test [13] can be described thus: EMT-state selective cytotoxicity in co-culture – imaging, PC-3E GFP, TEM4-18 mCherry, primary screen (AID 1345086;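 active = compounds killing one labelled cell type while sparing the other, by normalised counts and ratio limits, not self-fluorescent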;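 for all read-outs here: cells exposed to compound for 72 h before imaging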;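 for red/green cell ratio (normalised): normalised mesenchymal count divided by normalised epithelial count so high means epithelial killing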). To be noted: PC-3E GFP / TEM4-18 mCherry co-culture, imaging cell counts, at 1 µM; for red/green cell ratio (normalised): actives lie on both sides, counts scaled to control wells, 1 = unselective.
A short description of test [14]: MELAS cybrid and Rieske KO viability enhancers – cell-based, MELAS cybrids, Rieske KO mouse fibroblasts, CellTiter-Glo, primary screen (AID 1508586;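 active = mean z-score across replicates of 1.96 or higher in either the MELAS or the Rieske mutant cell line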;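 note: z relative to plate mean and SD of compound and empty wells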). Conditions: low glucose. For orientation: In ATP-based viability assays light output follows the ATP content of the culture.
The mark [15] stands for this setting: stronger effect = lower value, cell number ratio, induced over uninduced.
Setting [16] is: measured here: relative caspase fold change +Dox/-Dox.
Where [17] appears, read: measured here: total cells with miR-34 induction, stronger effect = lower value.
Setting [18] is: measured here: total cells without miR-34 induction.
Where [19] appears, read: measured here: epithelial PC-3E GFP cell survival.
[20] abbreviates: measured here: mesenchymal TEM4-18 mCherry cell survival.

“And” between values parts separate entries of the source, which are not always exact repeats. Identical values can stand only once. The source made the active and inactive calls. Unless noted, the rule behind the calls is not given here.

Sequence of Mitogen-activated protein kinase 7 (Homo sapiens) (Q13164 whole entry, looked up, the tested form may be a part): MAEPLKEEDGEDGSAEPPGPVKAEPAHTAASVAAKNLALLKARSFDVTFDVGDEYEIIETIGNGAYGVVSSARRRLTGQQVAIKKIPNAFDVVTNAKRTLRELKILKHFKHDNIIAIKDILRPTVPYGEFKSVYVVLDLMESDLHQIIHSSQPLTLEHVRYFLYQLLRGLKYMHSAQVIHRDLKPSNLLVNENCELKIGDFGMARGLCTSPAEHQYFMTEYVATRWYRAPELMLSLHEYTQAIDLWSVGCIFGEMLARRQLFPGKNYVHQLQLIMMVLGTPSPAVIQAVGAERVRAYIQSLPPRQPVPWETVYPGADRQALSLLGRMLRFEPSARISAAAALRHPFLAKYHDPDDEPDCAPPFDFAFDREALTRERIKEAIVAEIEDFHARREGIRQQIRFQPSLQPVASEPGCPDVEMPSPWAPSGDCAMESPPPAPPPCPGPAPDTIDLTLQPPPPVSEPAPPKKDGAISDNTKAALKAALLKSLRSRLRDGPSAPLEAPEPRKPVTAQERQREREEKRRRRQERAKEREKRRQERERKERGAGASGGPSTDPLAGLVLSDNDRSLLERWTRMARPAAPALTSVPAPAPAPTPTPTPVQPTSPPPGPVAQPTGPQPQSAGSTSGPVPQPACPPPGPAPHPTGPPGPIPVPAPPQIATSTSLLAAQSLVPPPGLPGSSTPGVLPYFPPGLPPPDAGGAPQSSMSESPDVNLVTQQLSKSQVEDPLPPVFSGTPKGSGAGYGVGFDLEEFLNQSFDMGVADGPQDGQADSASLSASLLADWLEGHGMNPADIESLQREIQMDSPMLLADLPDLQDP
Sequence of 6-phosphogluconate dehydrogenase, decarboxylating (Homo sapiens) (P52209 whole entry, looked up): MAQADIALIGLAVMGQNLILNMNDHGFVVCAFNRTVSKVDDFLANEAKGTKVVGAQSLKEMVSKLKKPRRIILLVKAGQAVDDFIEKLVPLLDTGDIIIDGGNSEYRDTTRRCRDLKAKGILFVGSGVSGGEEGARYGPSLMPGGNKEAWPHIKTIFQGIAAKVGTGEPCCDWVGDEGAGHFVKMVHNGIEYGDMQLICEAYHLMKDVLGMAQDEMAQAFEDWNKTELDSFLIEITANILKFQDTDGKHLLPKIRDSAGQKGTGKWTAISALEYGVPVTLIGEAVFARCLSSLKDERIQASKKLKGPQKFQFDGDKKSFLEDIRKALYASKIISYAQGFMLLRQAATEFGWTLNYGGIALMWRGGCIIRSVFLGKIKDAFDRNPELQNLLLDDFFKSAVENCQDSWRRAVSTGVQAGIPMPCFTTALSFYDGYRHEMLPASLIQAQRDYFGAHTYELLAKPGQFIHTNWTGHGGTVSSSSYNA
Sequence of NAD(+) hydrolase SARM1 (Homo sapiens) (Q6SZW1 whole entry, looked up, the tested form may be a part): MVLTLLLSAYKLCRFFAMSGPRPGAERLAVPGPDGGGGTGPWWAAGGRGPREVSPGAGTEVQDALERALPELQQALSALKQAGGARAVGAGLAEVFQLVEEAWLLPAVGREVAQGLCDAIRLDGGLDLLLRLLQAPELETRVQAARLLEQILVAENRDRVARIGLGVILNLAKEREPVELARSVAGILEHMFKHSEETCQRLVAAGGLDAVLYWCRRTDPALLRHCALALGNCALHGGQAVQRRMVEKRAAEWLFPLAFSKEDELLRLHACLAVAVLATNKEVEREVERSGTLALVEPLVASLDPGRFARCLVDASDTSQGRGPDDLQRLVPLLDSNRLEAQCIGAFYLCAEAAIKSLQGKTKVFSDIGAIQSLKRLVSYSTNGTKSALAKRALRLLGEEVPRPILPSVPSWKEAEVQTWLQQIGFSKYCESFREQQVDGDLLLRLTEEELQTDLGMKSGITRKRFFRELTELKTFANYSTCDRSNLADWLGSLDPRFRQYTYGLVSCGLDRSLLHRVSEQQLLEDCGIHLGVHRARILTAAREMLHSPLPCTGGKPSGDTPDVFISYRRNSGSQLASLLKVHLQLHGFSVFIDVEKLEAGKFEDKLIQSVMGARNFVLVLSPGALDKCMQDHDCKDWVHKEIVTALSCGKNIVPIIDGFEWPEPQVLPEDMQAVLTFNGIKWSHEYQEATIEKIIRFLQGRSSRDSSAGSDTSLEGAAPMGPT
Sequence of Calcium-activated potassium channel subunit alpha-1 (Homo sapiens) + Leucine-rich repeat-containing protein 26 (Homo sapiens) (Q2I0M4 whole entry, looked up, one chain of several): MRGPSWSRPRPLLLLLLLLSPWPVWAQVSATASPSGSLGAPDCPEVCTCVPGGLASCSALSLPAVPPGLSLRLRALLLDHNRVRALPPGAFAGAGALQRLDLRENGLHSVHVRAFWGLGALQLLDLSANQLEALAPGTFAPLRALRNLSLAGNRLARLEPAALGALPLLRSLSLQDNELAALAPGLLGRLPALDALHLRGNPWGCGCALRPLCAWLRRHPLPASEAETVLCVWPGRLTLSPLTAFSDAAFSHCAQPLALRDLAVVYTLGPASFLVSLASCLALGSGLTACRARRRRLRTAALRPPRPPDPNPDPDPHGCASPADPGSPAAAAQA

Consider `CC(=O)O[C@]1(C(C)=O)CC[C@H]2[C@@H]3C[C@H](C)C4=CC(=O)CC[C@]4(C)[C@H]3CC[C@@]21C`, for which the parasite load remaining in [1] is 22.6% (inactive). In [1], the viability (usually a read-out of living cells in per cent, often relative to untreated cells) was determined as 77.3%. In addition, the fluorescence ratio was 0.99 (inactive) in test [2] and 0.97 (inactive) in [5]. The figures for the inhibition in test [3], in [4] and in [6] were -0.45% (inactive), -0.48% (inactive) and 2.85% (inactive), respectively. In test [7], the mean signal was 251 (inactive). For the same compound, the fold change is 0.928 (inactive) in [8] (setting [15]) and 1.75 in test [8] (setting [16]). The results for the cell count in [8] (setting [17]) and in [8] (setting [18]) were 7550 and 8130, respectively. Besides, the remaining NAD in test [9] is 10 nM (inactive). The luciferase signal in [10] was 68 AU (inactive). For the same compound, the z-score in test [11] was -1.19 (inactive). The log fold change Tl+ flux in the test on F380Y is -0.0294 (inactive); with F380Y/beta2Delta it was -0.0667 (inactive); in test [12], -0.0359 (inactive); in the test on R275C, -0.0267 (inactive); in the test with R275C/beta1, 0.0157 (inactive); with R275C/beta2Delta, 0.0115 (inactive).

As for `CN=C(N)NCCC[C@H](N)C(=O)O`, the parasite load remaining in test [1] is 97.7% (inactive). This compound yielded a viability in test [1] of 72.8%. Besides, the figures for the fluorescence ratio in test [2] and in test [5] were 0.99 (inactive) and 0.93 (inactive), respectively. The inhibition (as a rule, the drop in the measured response relative to a control, in per cent) is -3.56% (inactive) in test [3]; -2.41% (inactive) in test [4]; 3.01% (inactive) and 12.6% (inactive) in test [6]. In addition, the mean signal in test [7] is 269 (inactive). The red/green cell ratio (normalised) in test [13] was 1.23 (inactive). In addition, the normalised cell number was found to be 0.78 in [13] (setting [19]) and 0.95 in [13] (setting [20]). Besides, the fold change is 0.994 (inactive) and 0.867 (inactive) in test [8] (setting [15]); 0.824 and 0.665 in test [8] (setting [16]). The cell count in test [8] (setting [17]) was 9540 and 7760; in test [8] (setting [18]), 9600 and 8960. In [11], the z-score is 0.22 (inactive).

On to `C=CC1=C(C(=O)O)N2C(=O)[C@@H](NC(=O)/C(=N\O)c3csc(N)n3)[C@H]2SC1` (stereo in doubt), for which, in [1], the parasite load remaining is 166% (inactive) and 48.1% (inactive). Moreover, in test [1], the viability is 87.7% and 99.2%. Moreover, the inhibition in test [6] is -2.05% (inactive). The mean signal in test [7] is 293 (inactive). Further, the red/green cell ratio (normalised) in [13] was 1.17 (inactive). For the same compound, the normalised cell number in test [13] (setting [19]) was determined as 0.89; in [13] (setting [20]), 1.04. Also, the fold change in test [8] (setting [15]) is 0.92 (inactive); in [8] (setting [16]), 4.11. The cell count was 12500 in test [8] (setting [17]) and 13600 in test [8] (setting [18]). The z-score was -0.152 (inactive) in [14] (MELAS cybrid survival, CellTiter-Glo 48 h, stronger effect = higher value) and -0.423 in test [14] (Rieske KO mouse fibroblast survival, CellTiter-Glo 72 h). In addition, the remaining NAD in [9] is 10 nM (inactive). In addition, the luciferase signal in [10] is 264 AU (inactive).

Take `COc1ccc(-c2oc3c(CC=C(C)C)c(O[C@@H]4O[C@H](CO)[C@@H](O)[C@H](O)[C@H]4O)cc(O)c3c(=O)c2O[C@@H]2O[C@@H](C)[C@H](O)[C@@H](O)[C@H]2O)cc1`: the parasite load remaining in test [1] is 70.8% (inactive). Besides, the viability in test [1] came out at 68.9%. Besides, the fluorescence ratio in [2] was 1 (inactive); in test [5], 0.98 (inactive). In addition, the inhibition in test [3] was -9.9% (inactive); in test [4] it was -2.41% (inactive); in test [6], 4.03% (inactive). Besides, in [7], the mean signal was 233 (inactive). Besides, the red/green cell ratio (normalised) in test [13] is 1.12 (inactive). The figures for the normalised cell number in test [13] (setting [19]) and in test [13] (setting [20]) were 1.01 and 1.13, respectively. The luciferase signal in test [10] is 48 AU (inactive). The log fold change Tl+ flux in the test on F380Y was 0.00269 (inactive); in the test with F380Y/beta2Delta, -0.0493 (inactive); in test [12] it was -0.0341 (inactive); in the test on R275C, -0.04 (inactive); with R275C/beta1 it was 0.009 (inactive); in the test with R275C/beta2Delta it was -0.0522 (inactive).

The record behind these values is PubChem BioAssay.
